Hits are enriched below; roughly 3.1% of the tested compounds scored in any of these assays.
HIF act: HIF pathway transcriptional activation. U2OS HRE-luciferase reporter, luminescence; normalized: DMSO 0%, desferrioxamine 100%. activation, % at 7.5 µM (by protocol). hit rate 0.32% among 300,000;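 active means mean activation of at least 10% of the iron chelator positive control signal, with at least half of replicates also reaching 10%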
HSF1 inh: HSF1 inhibition | AID 2098 | NIH3T3-HGL HSE-luciferase, MG132-induced, luminescence 8 h; active compounds read low | activity change, negative = inhibition, % at 7.5 µM (by protocol) | hit rate 0.77% among 300,000;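 active means more than half of replicate wells show activity change below -50%, luminescence cut by over half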;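 further: luciferase reports HSF-1 transcriptional activity via heat shock element; 0% = median of DMSO wells and -100% = zero luminescence signal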
HSF1 activator: increases HSF-1 driven luciferase reporter signal; NIH3T3-HGL HSF-1 luciferase reporter, MG132, 8 h; 100% = twice DMSO control signal; activation, % at 9 µM; hit rate 1.7% among 300,000; AID 504408;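 active means mean replicate activation of at least 50% with a set share of replicates each reaching 50%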;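 further: 0% = median of the neutral control wells and 100% = twice that signal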
ARNT TACC3 PPI: disruptors of human ARNT/TACC3 interaction. Q9Y6A5. AlphaScreen His-ARNT PAS-B/GST-TACC3 binding, luminescence; TACC3 fragment carries E629A point mutation. inhibition, % at 9.99 µM. hit rate 0.66% among 390,000. AID 623870;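 active means mean inhibition of replicates at least 50% and at least half of replicates each reaching 50%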;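 further: 0% = complete ARNT plus TACC3 wells and 100% = ARNT alone without TACC3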
HSP90 inh: inhibitors of HSP90 luciferase refolding in rabbit reticulocyte lysate. luciferase refolding luminescence, 3 h. inhibition, % at 5.6 µM. hit rate 0.91% among 290,000;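 active means inhibition above the screen-wide mean plus 3 SD, computed separately per campaign, cut at about 16% in these data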;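 further: 0% = DMSO wells and 100% = 60 µM geldanamycin wells; inhibitors lower the luminescence because luciferase stays unfolded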
Starred values were filed as active, the others as inactive.

`CO[C@@H]1CN(C)C(=O)c2cc(NC(=O)NC3CCCCC3)ccc2OC[C@H](C)N(CCc2ccccc2)C[C@H]1C` gave ARNT TACC3 PPI -3.
`Brc1ccc(-c2cn3c(n2)CCc2ccc4cccnc4c2-3)cc1` gave HIF act 0, HSF1 inh 2, HSF1 activator -6, ARNT TACC3 PPI 47* and HSP90 inh 0.
Screening CN1CCN(C(=O)C[C@@H]2CC[C@@H]3[C@H](COC[C@H](O)CN3S(=O)(=O)c3cccc(Cl)c3)O2)CC1 returned ARNT TACC3 PPI -11.
`O=C(NCCCO)c1ccc2nc(-c3ccco3)c(-c3ccco3)nc2c1` gave ARNT TACC3 PPI 47* and HSP90 inh 10.
`Cc1ccc(C(=O)CSc2nsc(C)c2C#N)cc1` gave HIF act 2, HSF1 inh 11, HSF1 activator 16, ARNT TACC3 PPI -15 and HSP90 inh -3.
For Cc1noc(C)c1S(=O)(=O)Nc1ccc2c(c1)CC(=O)N([C@@H](C)CO)C[C@H](C)[C@H](CN(C)S(=O)(=O)c1ccc(F)cc1)O2 the results were ARNT TACC3 PPI 1.
COc1ccc(S(=O)(=O)N(C)C[C@@H]2Oc3ccc(NS(=O)(=O)c4ccccc4)cc3CC(=O)N([C@@H](C)CO)C[C@H]2C)cc1 was read as ARNT TACC3 PPI -2.
O=C(Nc1ccc(-c2nc3cc(Cl)ccc3o2)cc1)C1CCCO1 (stereo not given) was read as HIF act 0, HSF1 inh 13, HSF1 activator 6, ARNT TACC3 PPI -1 and HSP90 inh -3.
Screening c1ccc(CSc2ccc(-c3ccccn3)nn2)cc1 returned HIF act 10*, HSF1 inh 24, HSF1 activator 18, ARNT TACC3 PPI 65* and HSP90 inh 6.
CCC(=O)Nc1ccc2c(c1)OC[C@H](C)N(C(=O)c1cnccn1)C[C@@H](C)[C@H](OC)CN(C)C2=O was read as ARNT TACC3 PPI -11.
`Cc1ccc(-c2cnc(SCC(=O)N3CCCc4ccccc43)n2C)cc1` gave ARNT TACC3 PPI 29 and HSP90 inh 8.
Screening COc1ccc(OCc2nnc(NC(=O)Nc3ccc(F)cc3)s2)cc1 returned HIF act 0, HSF1 inh -10, HSF1 activator -14 and HSP90 inh -1.
`Cc1cc(NC(=O)c2ccc3nc(C)sc3c2)no1` gave HIF act 2, HSF1 inh -67*, HSF1 activator -73 and HSP90 inh 0.
COC(=O)C1=C(C)Nc2c(c(=O)n(C)c(=O)n2C)C1c1cccnc1 (stereo not given) was read as HIF act 0, HSF1 inh -4, HSF1 activator 1 and HSP90 inh -2.
C[C@H]1CN([C@@H](C)CO)C(=O)Cc2cc(NC(=O)CCN3CCOCC3)ccc2O[C@H]1CN(C)S(=O)(=O)c1ccc(F)cc1 was read as ARNT TACC3 PPI -11.
`CCOC(=O)c1c(NC(=S)NCc2ccccc2)sc2c1CCN(C(=O)OCC)C2` gave HIF act 0, HSF1 inh 36, HSF1 activator 72*, ARNT TACC3 PPI -4 and HSP90 inh 3.
For CCOc1ccc(C)cc1S(=O)(=O)NC1CCCCC1 the results were HIF act 0, HSF1 inh 22, HSF1 activator 61*, ARNT TACC3 PPI -4 and HSP90 inh -2.
For CC1CCN(c2ccc(NC(=O)c3ccc([N+](=O)[O-])o3)cc2)CC1 the results were HIF act -3, HSF1 inh 95, HSF1 activator 98* and ARNT TACC3 PPI -8.
Screening Nc1nc(-c2cccnc2)nc2sc3c(c12)CCCC3 returned HIF act 1, HSF1 inh 28, HSF1 activator 80* and HSP90 inh -1.
`COc1ccc(C#Cc2ccc3c(c2)[C@@H]2[C@@H](CCN2C(=O)C2CC2)[C@@H](CO)N3)cc1` gave ARNT TACC3 PPI -16.
N#CCCN1CCN(C(=S)c2ccc(-c3cccc(Cl)c3)o2)CC1 was read as HIF act 2, HSF1 inh 19, HSF1 activator inconclusive, ARNT TACC3 PPI -3 and HSP90 inh 3.
CCN(CC)c1ccc(/C=N/NC(=O)OC(C)(C)C)cc1 was read as HIF act 2, HSF1 inh 20, HSF1 activator 60*, ARNT TACC3 PPI 7 and HSP90 inh -1.

Source: PubChem BioAssay (several laboratories)
